# According to PubChem BioAssay (NCATS):
# Results filed as inconclusive are left out. Unmarked numbers belong to inactive results. Activity calls are given as the source filed them. Calls follow the shape of the dose curve; as a rule, active = well fitted inhibition curve with a large enough effect; inconclusive = small, poorly fitted or top-dose-only effect; inactive = flat fitted curve, though single readings scatter. Positions of bridges follow the written chain, without caps; N, C: chain ends. Non-standard residues stand in square brackets, D forms with d. Residues, ends and D or L forms follow the SMILES beside them. ξ: configuration not given here. *: point of attachment. Octanoyl(6-Me) = CCC(C)CCCCC(=O)*; ξThr(3R) = C[C@@H](O)C(N)C(=O)O; dDab = NCC[C@@H](N)C(=O)O; Dab = NCC[C@H](N)C(=O)O
# System: HEK293
# Experiment: Cytotoxic Profiling of Annotated Libraries Using Quantitative High-Throughput Screening (AID 1296008); also: nearly all actives have a fitted effect of over 60% in size
# Conditions: Five cell lines viability, CellTiter-Glo ATP luminescence, 48-72 h; max response: stronger effect = lower value
# From the text: Cell-based phenotypic screening is a commonly used approach to discover biological pathways, novel drug targets, chemical probes and high-quality hit-to-lead molecules. Many hits identified from high-throughput screening campaign are ruled out through a series of follow-up potency, selectivity/specificity, and cytotoxicity assays. Prioritization of molecules with little or no cytotoxicity for a more in-depth downstream evaluation influence the future direction of projects, so cytotoxicity profiling of the screening libraries at early stage is essential for increasing the likelihood of candidate success. […] For the annotated library, we also examined the primary targets and mechanistic pathways regularly associated with cell death. To our knowledge, this is the first study to use high-throughput screening to profile large libraries for cytotoxicity assessment in both normal and cancer cell lines. In summary, the results generated here constitutes a valuable resource for the scientific community and provides insight on identifying cytotoxic compounds with particular mechanisms of action, and prioritizing compounds with suitable cytotoxicity profile for further evaluation.
# A pintool (Kalypsys) was used to transfer 23 nL of compound solution to the 1536-well assay plates. After 48 or 72 hr incubation at 37 degree Celsius, 5% CO2 and 95% humidity, 2.5 uL of CellTiter-Glo (Promega) was dispensed into each well using a dispenser (Aspect Automation, St. Paul, MN) with solenoid valves (Lee Valves, Westbrook CT). Plates were left at room temperature for 10 min before imaging the ATP-coupled luminescence using a ViewLux microplate imager (PerkinElmer, Waltham, MA).
# % is scaled to controls: 0 for no effect and ±100 for the full control effect; potency is read from the fitted curve at half-maximal effect.
SMILES,Potency,max response [%],outcome
CCCNC(=O)[C@H]1O[C@H]1C(=O)N[C@H](C(=O)N1CCC[C@@H]1C(=O)OC)C(C)CC (stereo not given in full),10.5 µM (active),,
CCc1c(O)cc(O)c(C(=O)c2ccc(OCCN3CCOCC3)c(OC)c2)c1CC(=O)N(CCOC)CCOC,0.833 µM (active),,
C[C@@H]1C(=O)O[C@H]2CC34[C@H]5C[C@@H](C(C)(C)C)C36[C@H](OC(=O)[C@@H]6O)O[C@@]4(C(=O)O5)[C@]21O (stereo not given in full),,3.06,
COc1ccc2cc([S+]([O-])Cc3ncc(C)c(OC)c3C)nc2c1,,1.45,
COc1ccc(C(C)=O)c(O)c1,,0.614,
C#CCC(Cc1cnc2nc(N)nc(N)c2n1)c1ccc(C(=O)N[C@@H](CCC(=O)O)C(=O)O)cc1 (stereo not given in full),0.0418 µM (active),,
CC(=O)O[C@H]1C[C@@H]2CC[C@H]3[C@H]4C[C@H]([N+]5(C)CCCCC5)[C@@H](OC(C)=O)[C@@]4(C)CC[C@@H]3[C@@]2(C)C[C@H]1N1CCCCC1,,2.19,
C[N+]1(C)[C@@H]2C[C@@H](OC(=O)C(O)(c3cccs3)c3cccs3)C[C@H]1[C@@H]1O[C@@H]12,,-10,
Nc1cccc2c1C(=O)N(C1CCC(=O)NC1=O)C2=O (stereo not given),,-10.8,
COc1cc2c(cc1O)CCC1C2CC[C@@]2(C)C1CC[C@@H]2O (stereo not given in full),1.18 µM (active),,
C[C@H](NCc1ccc(OCc2cccc(F)c2)cc1)C(N)=O,11.8 µM (active),,
COc1cc2c(Nc3ccc(Cl)c(Cl)c3F)ncnc2cc1OCC1C[C@@H]2CN(C)C[C@H]2C1,4.69 µM (active),,
CCN(C(=O)c1c(O)c2c(Cl)cccc2n(C)c1=O)c1ccccc1,4.18 µM (active),,
O=C1NC(=O)C(=Cc2ccc3nccc(-c4ccncc4)c3c2)S1,0.0743 µM (active),,
CC(=O)[C@]1(O)Cc2c(O)c3c(c(O)c2[C@@H](O[C@H]2C[C@H](N)[C@@H](O)[C@H](C)O2)C1)C(=O)c1ccccc1C3=O,0.132 µM (active),,
CC(=O)NC(CS)C(=O)O (stereo not given),,-9.86,
Cc1[nH]c(C=C2C(=O)Nc3ccccc32)c(C)c1CCC(=O)O,4.18 µM (active),,
CC(=O)OC[C@@H]1O[C@@H](n2ccc(=O)[nH]c2=O)[C@H](OC(C)=O)[C@H]1OC(C)=O,,-0.274,
Oc1ccc([C@@H]2Oc3ccc(O)cc3[C@@H]3CCC[C@@H]32)cc1,11.8 µM (active),,
CCN(CC)CCCCNc1ncc2c(n1)N(C)C(=O)N(c1c(Cl)c(OC)cc(OC)c1Cl)C2,2.09 µM (active),,

SMILES,Potency,max response [%],outcome
C=CC[C@@H]1C=C(C)C[C@H](C)C[C@H](OC)[C@H]2O[C@@](O)(C(=O)C(=O)N3CCCC[C@H]3C(=O)O[C@H](C(C)=C[C@@H]3CC[C@H](O)[C@H](OC)C3)[C@@H](C)[C@@H](O)CC1=O)[C@@H](C)C[C@@H]2OC,7.43 µM (active),,
CCC(C)CCCCC(=O)N[C@@H](CCN)C(=O)NC(C(=O)N[C@H](CCN)C(=O)N[C@@H]1CCNC(=O)C([C@@H](C)O)NC(=O)[C@@H](CCN)NC(=O)[C@@H](CCN)NC(=O)[C@@H](CC(C)C)NC(=O)[C@H](Cc2ccccc2)NC(=O)[C@H](CCN)NC1=O)[C@@H](C)O (stereo partly drawn) ({Octanoyl(6-Me)}-[Dab][ξThr(3R)][dDab][dDab][Dab]F[dL][dDab][dDab][ξThr(3R)]; lactam 4-C),,,inactive
c1ccc(CNc2nc(NCc3ccccc3)c3ccccc3n2)cc1,14.8 µM (active),,
Cn1cc(CNCC2CCN(c3ncc(C(=O)NO)cn3)CC2)c2ccccc21,0.187 µM (active),,
CC(C(C)N1CC(=O)NC(=O)C1)N1CC(=O)NC(=O)C1 (stereo not given),1.66 µM (active),,
Nc1nc2c(c(=O)[nH]1)N(C=O)[C@H](CNc1ccc(C(=O)N[C@@H](CCC(=O)O)C(=O)O)cc1)CN2,,-23.4,
CCOC(=O)N1CCN([N+]([O-])=NOc2ccc([N+](=O)[O-])cc2C#N)CC1,3.32 µM (active),,
CCCCCCCCCCCCc1ccc(S(=O)(=O)Nc2nncs2)cc1,,,inactive
CN[C@H](CC(C)C)C(=O)N[C@H]1C(=O)N[C@@H](CC(N)=O)C(=O)N[C@@H]2C(=O)N[C@H]3C(=O)N[C@H](C(=O)N[C@H](C(=O)O)c4cc(O)cc(O)c4-c4cc3ccc4O)[C@H](O)c3ccc(c(Cl)c3)Oc3cc2cc(c3O[C@@H]2O[C@H](CO)[C@@H](O)[C@H](O)[C@@H]2O[C@H]2C[C@](C)(N)[C@H](O)[C@H](C)O2)Oc2ccc(cc2Cl)[C@H]1O,,-10.3,
C=C1C[C@@]2(O)O[C@@]3(C[C@H]2C(C)C)[C@H](C)CC[C@H]13,,0.867,
CCCCOc1ccc(C(=O)Nc2ccc(F)cc2F)cc1,,2.49,
Oc1cc2c(cc1O)C1c3ccc(O)c(O)c3OCC1(O)C2 (stereo not given),,1.47,
CS[C@H]1SC[C@@H]2C(=O)N(C)[C@H](C(C)C)C(=O)OC[C@H](NC(=O)c3cnc4ccccc4n3)C(=O)N[C@H](C)C(=O)N(C)[C@@H]1C(=O)N(C)[C@H](C(C)C)C(=O)OC[C@H](NC(=O)c1cnc3ccccc3n1)C(=O)N[C@H](C)C(=O)N2C,0.0053 µM (active),,
CCN(CC)CCNC(=O)c1c(C)[nH]c(C=C2C(=O)Nc3ccc(F)cc32)c1C,0.27 µM (active),,
CCc1ccc(C(=O)Nc2cc(CN3CCN(C)CC3)cc(C(F)(F)F)c2)cc1C#Cc1cnc2ccnn2c1,10.5 µM (active),,
N#Cc1ccc(COC[C@H]2O[C@@H](n3c(NCc4ccc(Cl)c(Cl)c4)nc4c(N)ncnc43)[C@@H](O)[C@@H]2O)cc1,16.6 µM (active),,
CC[C@]12C=CCN3CC[C@@]4(c5cc([C@@]6(C(=O)OC)C[C@H]7C[C@@H](C(C)(F)F)CN(Cc8c6[nH]c6ccccc86)C7)c(OC)cc5N(C)[C@H]4[C@@](O)(C(=O)OC)[C@H]1OC(C)=O)[C@@H]32,0.0083 µM (active),,
CCCCCCCCCCCCCCCC(=O)OC[C@@H](NC(=O)C(Cl)Cl)[C@H](O)c1ccc([N+](=O)[O-])cc1,,2.69,
O=C1c2c(O)cccc2[C@@H]([C@@H]2O[C@H](CO)[C@@H](O)[C@H](O)[C@H]2O)c2cc(CO)cc(O)c21,,,inactive
CCc1cnn2c(NCc3ccc[n+]([O-])c3)cc(N3CCCC[C@@H]3CCO)nc12,0.0332 µM (active),,
